# Compounds with a hit are over-represented: about 5.4% of the library has one in this group of screens.
# HSF-1 act – increases HSF-1 driven luciferase reporter signal. 300,000 tested, 1.7% active. NIH3T3-HGL HSF-1 luciferase reporter, MG132, 8 h; 100% = twice DMSO control signal. activation, % at 9 µM. AID 504408;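 active = mean replicate activation of at least 50% with a set share of replicates each reaching 50%; inconclusive = only one of those two conditions met; inactive = mean below 50% and too few replicates reaching it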;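 note: 0% = median of the neutral control wells and 100% = twice that signal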
# AHR activator – activators of human aryl hydrocarbon receptor; AHR-responsive luciferase reporter cells, luminescence; activation, % at 5 µM; 320,000 tested, 2.5% active; in the data active = activation above about 47%;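 note: 0% = vehicle wells and 100% = reference agonist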
# Target sequence (P35869 whole entry, looked up): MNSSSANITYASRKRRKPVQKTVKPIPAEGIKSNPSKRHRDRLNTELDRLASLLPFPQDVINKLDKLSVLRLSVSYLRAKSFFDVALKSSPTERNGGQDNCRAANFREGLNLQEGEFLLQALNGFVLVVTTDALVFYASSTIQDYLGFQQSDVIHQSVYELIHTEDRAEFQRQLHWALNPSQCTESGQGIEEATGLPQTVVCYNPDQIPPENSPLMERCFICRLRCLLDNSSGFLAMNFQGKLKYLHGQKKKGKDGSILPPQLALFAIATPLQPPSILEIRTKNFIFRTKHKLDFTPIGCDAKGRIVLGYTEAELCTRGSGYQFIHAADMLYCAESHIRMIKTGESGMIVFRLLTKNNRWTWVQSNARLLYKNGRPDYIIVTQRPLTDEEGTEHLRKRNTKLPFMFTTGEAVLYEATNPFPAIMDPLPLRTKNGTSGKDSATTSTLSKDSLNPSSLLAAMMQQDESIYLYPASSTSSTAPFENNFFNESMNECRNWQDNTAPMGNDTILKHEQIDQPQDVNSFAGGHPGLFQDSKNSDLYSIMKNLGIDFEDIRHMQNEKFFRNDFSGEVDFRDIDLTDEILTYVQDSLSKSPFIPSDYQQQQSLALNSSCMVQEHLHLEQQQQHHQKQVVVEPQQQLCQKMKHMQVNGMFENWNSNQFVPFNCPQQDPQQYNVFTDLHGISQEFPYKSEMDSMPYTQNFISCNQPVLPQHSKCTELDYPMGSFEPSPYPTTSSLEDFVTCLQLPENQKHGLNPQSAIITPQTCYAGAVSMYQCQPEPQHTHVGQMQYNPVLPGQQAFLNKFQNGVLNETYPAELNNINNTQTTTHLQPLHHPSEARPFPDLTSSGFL
# DAX1 inh – inhibitors of human orphan nuclear receptor DAX1 (NR0B1); P51843; HEK293 Gal4-DAX1 luciferase reporter, luminescence; inhibition, % at 6.75 µM; 340,000 tested, 0.99% active; AID 504766;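 active = inhibition above the mean over all tested compounds plus 3 SD, cut at about 4.2% in these data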;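 note: 0% = DAX1-transfected cells with DMSO and 100% = empty-vector control cells with DMSO; inhibition shows as a rise in luminescence from relieved DAX1 repression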
# GAA850 FXN act – activators of GAA850 frataxin (FXN) promoter. HEK293 lucGAA850 FXN promoter luciferase reporter, 24 h; percent of 10 µM SAHA response. activation, % at 6 µM. 360,000 tested, 0.56% active;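 active = activation above the average of all compounds screened plus 3 SD, cutoff fixed separately per campaign, cut at about 7.5% in these data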;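 note: 0% = DMSO wells and 100% = 10 µM SAHA wells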
# HSF1 inhib – HSF1 inhibition; NIH3T3-HGL HSE-luciferase, MG132-induced, luminescence 8 h; active compounds read low; activity change, negative = inhibition, % at 7.5 µM (by protocol); 300,000 tested, 0.77% active;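 active = more than half of replicate wells show activity change below -50%, luminescence cut by over half; inconclusive = some wells, but at most half, below -50%; inactive = no replicate well below -50%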;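 note: luciferase reports HSF-1 transcriptional activity via heat shock element; 0% = median of DMSO wells and -100% = zero luminescence signal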
# Numbers without * were called inactive; ? = inconclusive; nt = no result shown.
SMILES,HSF-1 act,AHR activator,DAX1 inh,GAA850 FXN act,HSF1 inhib
Cc1ccc(CNC(=O)C2CCC(=O)N(Cc3ccc(Cl)cc3)C2)cc1F (stereo not given),56.0*,nt,-0.4,0.1,15.5
O=C1C2CCCN2C(c2ccc(F)c(F)c2)N1c1cccc(Cl)c1 (stereo not given),-5.4,-0.8,4.4*,0.0,-0.5
Cc1sc2ncnc(SCC(=O)NC(C)(C)C)c2c1C,-2.2,0.1,-0.4,1.8,-3.5
COc1cc2c(cc1OC)CN(Cc1cc(=O)oc3cc(C)c(C)cc13)CC2,33.3,11.6,-0.6,1.0,3.6
CCCc1nnn(S(=O)(=O)c2ccc([N+](=O)[O-])cc2)c1CCC,nt,nt,5.0*,-0.6,nt
CC(C)CC(=O)N/C(N)=N/c1nc2ccccc2o1,15.1,-4.8,5.3*,2.9,17.6
O=C(c1cc(-c2cccc(Cl)c2)nc2ccccc12)N1CCN(c2ccccn2)CC1,19.2,-0.2,0.0,2.4,0.1
Cc1ccc(S(=O)(=O)N2CCOCC2)cc1NC(=O)CN1C(=O)NC2(CCCC2)C1=O,nt,-0.9,-1.7,1.7,nt
C=CCC1(CC=C)CCCN1C(=O)c1ccc2oc(CCCC)nc2c1,nt,nt,4.9*,3.9,nt
COc1ccc(-c2nc(NC3=NCCCCC3)sc2C)cc1,-20.9,73.1*,-0.1,1.8,-0.3
COc1cc(/C=N/NC(=O)c2ccncc2)ccc1OC(C)=O,2.6,7.8,0.1,-1.1,-4.9
CCOC(=O)c1cnc(-c2ccccc2)nc1N1CCOCC1,-22.5,48.1*,-0.1,1.6,-9.1
CC(C)NC(=O)CSc1ccccc1C(=O)N1CCN(S(=O)(=O)Cc2ccccc2)CC1,nt,nt,-0.1,0.1,nt
O=C(CCCCn1c(=O)[nH]c2ccsc2c1=O)NCc1cccnc1,-67.9,0.2,0.5,-3.5,-55.5*
Cc1ccsc1/C=N\Nc1cn[nH]c(=O)c1Cl,nt,1.3,0.1,3.5,nt
CN1C(=O)CSC1=Nc1cccc(Cl)c1,5.8,-4.8,-0.1,2.1,-12.9
COc1ccccc1-c1csc(C(O)(c2ccccc2)C(F)(F)F)n1 (stereo not given),nt,nt,nt,3.0,nt
CCCc1nc(SCc2cccnc2)c2c(=O)n(C)c(=O)n(C)c2n1,13.1,51.9*,-0.7,3.8,25.0
COc1ccc(Cl)cc1Nc1nc2ccc(C)cc2n2cnnc12,1.8,21.5,-0.9,3.0,-2.1
CCCN1CCN(CCCNC(=O)c2ccc3c(Cl)c4c(nc3c2)CCCC4)CC1,159.6*,-8.2,0.0,-2.2,111.7
Cc1cc(NC(=O)CSc2nnc(-c3ccc(Br)o3)n2Cc2ccccc2)no1,0.2,0.3,1.0,-0.7,-3.6
CC(=O)OCC(=O)NCC(=O)c1c[nH]c2ccccc12,-69.9,9.7,2.5,1.5,-60.7*
O=C(Nc1nc2ccc(F)cc2s1)C1=COCCO1,-9.3,48.0*,-3.4,-4.6,-7.7
O=C(N/N=C\c1ccc(Cl)s1)c1ccc(Cn2cccn2)o1,-7.1,73.0*,0.4,2.0,2.1
CC(C)N1CCC(N2CCN(C3CCCC3)CC2CCO)CC1 (stereo not given),-63.5,-0.4,0.4,0.7,-56.0*
SMILES,HSF-1 act,AHR activator,DAX1 inh,GAA850 FXN act,HSF1 inhib
COC(=O)c1ccc(/C=C/c2c(-c3ccsc3)oc3ccc(N4CCOCC4)cc23)cc1,-0.8,43.6,0.7,2.8,0.1
CCOC(=O)N1CCN(C(=O)c2cc3cc(Cl)ccc3[nH]2)CC1,0.2,nt,-0.5,0.8,3.9
COc1ccc(/C(C)=N/OC/C(O)=C(\C#N)c2nc3ccccc3[nH]2)cc1OC,-24.2,25.1,-0.3,1.2,-16.7
CCn1c(C)cc(C(=O)COC(=O)CNC(=O)c2ccco2)c1C,nt,nt,-0.6,-2.1,nt
O=C(Nc1ccc(NC(=O)c2ccco2)c(Cl)c1)c1ccccc1,31.0,59.3*,1.1,2.4,12.2
COc1cccc(/C=C/C(=O)c2cccc([N+](=O)[O-])c2)c1OC,58.2*,14.4,-0.5,-0.3,21.2
O=[N+]([O-])c1c(Nc2ccccn2)cc(Cl)c2nonc12,162.9*,0.4,-3.0,1.5,98.0
O=C(NC(=S)Nc1ccc(NC(=O)c2cccs2)cc1)c1cc2ccccc2o1,14.2,1.9,0.2,-1.6,-7.0
Cc1ccc(CN2CC(C(=O)N3CCN(c4ccccc4O)CC3)CC2=O)cc1 (stereo not given),10.3,5.6,-0.4,1.1,-1.8
CN(C)S(=O)(=O)c1ccc(NC(=O)COC(=O)CC2CC3CCC2C3)cc1 (stereo not given),1.8,6.3,1.3,-1.1,1.2
COc1ccc2nc(N3C(=O)/C(=C/c4ccccc4)NC3=S)sc2c1,3.5,17.5,-0.8,0.2,3.1
CCOC(=O)C1=C(CN2CCN(C(=O)c3ccco3)CC2)NC(=O)NC1c1ccc(C)cc1 (stereo not given),12.7,1.7,0.3,-0.4,2.3
CCC(c1nnc(SCC(=O)N2CCOCC2)n1C1CCCCC1)N(C)C (stereo not given),12.6,-0.7,0.4,0.1,-5.2
O=c1/c(=C\c2cccc(O)c2)sc2nc(-c3ccccc3)c(-c3ccccc3)n12,-10.3,-6.3,0.9,nt,8.5
O=C(NCCN1CCCCC1)Nc1ccc([N+](=O)[O-])cc1,-13.2,-0.1,8.7*,1.9,-0.1
O=C(Nc1ccccc1)c1cc(Cl)nc2ccccc12,6.6,49.2*,0.1,0.2,-3.2
O=S(=O)(/N=C(/c1ccccc1)N1CCOCC1)c1ccc(Br)cc1,5.2,2.1,-0.6,0.0,-6.5
O=C(COC(=O)C12CC3CC(CC(Br)(C3)C1)C2)Nc1cccc(S(=O)(=O)N2CCOCC2)c1,nt,-1.5,-1.6,0.6,nt
O=C(CCC(=O)Nc1ccc(F)cc1)N/N=C/c1ccccc1O,10.9,6.4,-1.6,1.5,3.8
O=C1NC2(CCCCC2)C(=O)N1c1ccccc1,21.8,7.2,5.8*,-0.1,6.3
CNC(=S)N/N=C(\C)c1ccc2c(c1)OCCO2,-9.4,48.4*,0.9,1.5,-12.1
Cc1ccc(NC(=S)Nc2cccc3cnccc23)c(C)c1,72.6*,3.4,1.1,1.8,42.8
O=C(NC1CCCCC1)N1CCC(n2c(=O)[nH]c3ccccc32)CC1,-7.0,-0.7,2.1,-2.7,-4.8
CCOC(=O)c1ccc(Nc2ncnc3nc[nH]c23)cc1,-77.8,2.8,-0.6,-0.5,-75.1*
C=C1CCC[C@]2(C)C[C@H]3OC(=O)C(CNC(CC)CO)[C@H]3CC12 (stereo not given in full),142.1*,3.3,-2.3,-2.8,77.8
O=C(CN1C(=O)CCC1=O)Nc1nc(-c2ccc(Oc3ccccc3)cc2)cs1,3.2,13.0,0.4,2.0,8.5
COc1ccc(NC(=O)CS(=O)c2cccc(C(F)(F)F)c2)cc1 (stereo not given),8.3,-3.2,-0.6,2.9,10.2
CCOc1ccc2nc(NC3=NC(C)(C)C=C(C)N3)nc(C)c2c1,23.1,40.8,1.1,-1.7,0.0
Cc1nc(NCCc2cnc[nH]2)c2oc3ccccc3c2n1,-9.3,52.9*,1.1,1.5,-4.0
